In experiment [1] the test system is ICS. Put plainly: qHTS profiling for inhibitors of Plasmodium falciparum proliferation (AID 504749). Note: potency is the fitted concentration of half-maximal effect. As to conditions: P. falciparum in erythrocytes, SYBR Green DNA, 72 h; series mostly up to 28.7 µM. In short, it runs like this: (§1)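 Quantitative HTS: compounds pinned into medium, infected erythrocytes added (0.3% parasitemia, 2.5% hematocrit), 72 h culture at 37 C under 5% CO2. Saponin/Triton lysis with SYBR Green I, overnight RT, then fluorescence read.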
Background: In qHTS, concentration-response curves come from the screen itself.

Experiment [2] concerns JCK. The experiment is described as above. As to conditions: P. falciparum in erythrocytes, SYBR Green DNA, 72 h; series mostly up to 28.7 µM. Summed up:
as §1

The test system of experiment [3] is N140. The experiment is described as above. Particulars: P. falciparum in erythrocytes, SYBR Green DNA, 72 h; series mostly up to 28.7 µM. In short, it runs like this:
as §1

Experiment [4] relates to P93_24. The experiment is described as above. As to conditions: P. falciparum in erythrocytes, SYBR Green DNA, 72 h; series mostly up to 28.7 µM. Summed up: as §1
The subject of experiment [5] is P94_40. The description is as above. Particulars: P. falciparum in erythrocytes, SYBR Green DNA, 72 h; series mostly up to 28.7 µM. In short, it runs like this:
as §1

Experiment [6] has as its system PAD. The description is as above. As to conditions: P. falciparum in erythrocytes, SYBR Green DNA, 72 h; series mostly up to 28.7 µM. Summed up:
as §1

Experiment [7] concerns PC15. The experiment is described as above. As to conditions: P. falciparum in erythrocytes, SYBR Green DNA, 72 h; series mostly up to 28.7 µM. In short, it runs like this:
as §1

Experiment [8] has as its system PC26. The experiment is described as above. As to conditions: P. falciparum in erythrocytes, SYBR Green DNA, 72 h; series mostly up to 28.7 µM. In short, it runs like this:
as §1

For experiment [9], the system named is PC49. The experiment is described as above. Particulars: P. falciparum in erythrocytes, SYBR Green DNA, 72 h; series mostly up to 28.7 µM. Summed up: as §1
For experiment [10], the system named is SC27B. Described as above. As to conditions: P. falciparum in erythrocytes, SYBR Green DNA, 72 h; series mostly up to 28.7 µM. In short, it runs like this: as §1
Experiment [11] has as its system TAB109. The description is as above. As to conditions: P. falciparum in erythrocytes, SYBR Green DNA, 72 h; series mostly up to 28.7 µM. In short, it runs like this:
as §1

Experiment [12] deals with TAB113. The experiment is described as above. As to conditions: P. falciparum in erythrocytes, SYBR Green DNA, 72 h; series mostly up to 28.7 µM. Summed up: as §1
Experiment [13] has as its system TAB165. Described as above. As to conditions: P. falciparum in erythrocytes, SYBR Green DNA, 72 h; series mostly up to 28.7 µM. In short, it runs like this:
as §1

The subject of experiment [14] is W2. The description is as above. As to conditions: P. falciparum in erythrocytes, SYBR Green DNA, 72 h; series mostly up to 28.7 µM. In short, it runs like this:
as §1

Experiment [15] concerns CRL-7250. As to the kind of experiment: qHTS assay to identify novel small-molecules to repurpose for Merkel cell carcinoma treatment (AID 1296009). As to conditions: MCC and control cell lines, CellTiter-Glo viability, 72 h; at 44.8 µM (top of the series) unless noted. Summed up:
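Viability readout: ATP luminescence (CellTiter-Glo) after 72 hr drug exposure at 37 degree celsius. Dose-response format was 8 points for NPC and 11 points for MIPE; data normalized to in-plate controls.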

Results filed as inconclusive are left out. Entries that show only a call come without a potency. Active and inactive are the calls of the source. Calls come from the whole dose curve; as a rule, active = well fitted inhibition curve with a large enough effect; inconclusive = small, poorly fitted or top-dose-only effect; inactive = flat fitted curve, though single readings scatter.
Note: nearly all actives have a fitted effect of over 60% in size.

For the compound `CC(C)(O)C(Cl)(Cl)Cl`, the Potency in experiment [1] was 891 nM (active); in experiment [2] it was 11200 nM (active); in [3] it was 2510 nM (active); in experiment [4] it was 2240 nM (active); in experiment [5], 2510 nM (active); in experiment [6], 3550 nM (active). The Potency in experiment [7] was 2240 nM (active); in [8] it was 8490 nM (active); in experiment [9] it was 7080 nM (active); in [10] it was 4470 nM (active); in experiment [11] it was 3160 nM (active); in [12], 4470 nM (active). The Potency was 1780 nM (active) in experiment [13] and 1510 nM (active) in experiment [14].
For `COC1=C(OC)C(=O)C(CCCCCCCCCCO)=C(C)C1=O`, the outcome in [15] was inactive.
On to `CCN(CCCc1ccccc1)CCCc1ccccc1`, for which the result in [15] was inactive.
On the same count and under the same terms, next, `CCCCCCCC/C=C\CCCCCCCCN`: “inactive”; `CCN(CC)C(=O)c1cccc(C)c1`: “inactive”.
Same read-out and setting: as for `Cn1cnc2c1c(=O)[nH]c(=O)n2C`, the entry is “inactive”.
The same measure, in the same setting: as for `O=C(O)CN(CCOCCOCCN(CC(=O)O)CC(=O)O)CC(=O)O`, the entry is “inactive [at 0.588 µM]”; as for `CC(C)(C)C(=O)C(Oc1ccc(Cl)cc1)n1ccnc1` (stereo not given), “inactive”; as for `Cc1cc(CC(=O)O)n(C)c1C(=O)c1ccc(Cl)cc1`, “inactive”.
For `Nc1nc2ncc(CNc3ccc(C(=O)N[C@@H](CCC(=O)O)C(=O)O)cc3)nc2c(=O)[nH]1`, in experiment [15], the compound was classed as inactive.
In the case of `COc1cc2[nH]c(=O)[nH]c(=O)c2cc1OC`, the result in experiment [15] was inactive.
In the case of `Cc1cn([C@H]2C[C@H](F)[C@@H](CO)O2)c(=O)[nH]c1=O`, the outcome in [15] was inactive.
On the same count and under the same terms, next, `CC1=C(C(=O)O)N2C(=O)[C@@H](NC(=O)[C@H](N)C3=CCC=CC3)[C@H]2SC1`: “inactive”; `C(=C\c1ccccc1)/CN1CCN(C(c2ccccc2)c2ccccc2)CC1`: “inactive”; `Nc1ccc(N=Nc2ccccc2)c(N)n1`: “inactive”.
On the same count and under the same terms, as for `CC1=CC(=O)c2ccccc2C1=O`, the entry is “inactive”.
The same measure, in the same setting: as for `CCOC(=O)OC(C)OC1=C(C(=O)Nc2ccccn2)N(C)S(=O)(=O)c2ccccc21` (stereo not given), the entry is “inactive”.

For the origin of these results see PubChem BioAssay (NCATS).
